Screens as filed in PubChem BioAssay.
DUX4 txn inh = DUX4-mediated transcription inhibition; 293T-iDUX4 ZSCAN4-Gaussia luciferase reporter, 24 h; active compounds read low; activity change, negative = inhibition, % (concentration not given with the values); AID 1224904; 0.8% of 37,000 active;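 active = mean inhibition of at least 10% in the main channel, exceeding the control channel by a set limit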;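 note: 0% = median of neutral control wells and -100% = median of positive control wells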
* marks the source's active call; other numbers are inactive results; ! = repeats disagree. The sample as a whole holds a higher share of hits than the screen did.

Results for N#Cc1cccc(-c2ccc(C3[C@@H]4CN(C(=O)c5ccncc5)C[C@H]3N4)cc2)c1 (stereo partly drawn) ?
DUX4 txn inh: 1

How did CN(C)C(=O)[C@@H]1[C@@H](CO)[C@@H]2Cn3c(ccc(C4=CCCCC4)c3=O)[C@@H]2N1Cc1ccc2c(c1)OCO2 do in these assays?
DUX4 txn inh: -15*

Results for C[C@H](NC(=O)C[C@@H]1C=C[C@H](NC(=O)CN2CCOCC2)[C@@H](CO)O1)c1ccccc1 ?
DUX4 txn inh: -4

What do the screens show for `CC(=O)N(C)C[C@@H]1OCc2ccccc2-c2c(n(C)c3ccccc23)C(=O)N([C@@H](C)CO)C[C@H]1C`?
DUX4 txn inh: 17

What do the screens show for `C[C@@H]1CN([C@H](C)CO)C(=O)c2c(c3ccccc3n2C)-c2ccccc2CO[C@@H]1CN(C)Cc1cccc2c1OCCCO2`?
DUX4 txn inh: -6

What do the screens show for `Cc1ccc(S(=O)(=O)N2[C@@H]3CNC[C@H]2C3c2ccc(-c3ccc(C#N)cc3)cc2)cc1` (stereo partly drawn)?
DUX4 txn inh: 17

Results for C[C@@H]1CN([C@@H](C)CO)S(=O)(=O)c2ccc(/C=C/c3ccccc3)cc2O[C@@H]1CN(C)C(=O)c1ccc2c(c1)OCO2 ?
DUX4 txn inh: -3

Results for COc1ccc(S(=O)(=O)Nc2cccc3c2O[C@@H](CN(C)S(=O)(=O)c2cn(C)cn2)[C@H](C)CN([C@@H](C)CO)C3=O)cc1 ?
DUX4 txn inh: -6

Results for Cc1ccccc1S(=O)(=O)N1CC[C@@H]2[C@@H](CO)N(C)c3ccc(Br)cc3[C@@H]21 ?
DUX4 txn inh: -23*

What do the screens show for `Cc1ccccc1S(=O)(=O)N1[C@@H]2CNC[C@H]1C2c1ccc(-c2cccc(C#N)c2)cc1` (stereo partly drawn)?
DUX4 txn inh: -8

Results for O=C(Nc1ccc(F)cc1)N1C[C@@H]2N[C@H](C1)C2c1ccc(-c2cccnc2)cc1 (stereo partly drawn) ?
DUX4 txn inh: -37*!

Results for CO[C@H]1CN(C)C(=O)c2ccc(NC(C)=O)cc2OC[C@@H](C)N(Cc2cccnc2)C[C@@H]1C ?
DUX4 txn inh: 0

Results for CCC(=O)N1CC2(C1)[C@H](c1ccccc1)[C@@H](CO)N2Cc1ccccc1F ?
DUX4 txn inh: 3

How did COc1ccc(S(=O)(=O)N2CCCCN3[C@H](CO)[C@@H](c4ccc(C5=CCCC5)cc4)[C@@H]3C2)cc1 do in these assays?
DUX4 txn inh: 1

What do the screens show for `C[C@@H]1CN([C@@H](C)CO)C(=O)c2c(c3ccccc3n2C)-c2ccccc2CO[C@@H]1CN(C)S(=O)(=O)c1ccc(C#N)cc1`?
DUX4 txn inh: 3

How did COCCNC(=O)C[C@@H]1CC[C@H]2[C@@H](COC[C@H](O)CN2Cc2cccc(-c3ccncc3)c2)O1 do in these assays?
DUX4 txn inh: 8

What do the screens show for `COCC(=O)N1CC2(C1)CN(C(=O)Cc1ccccc1)[C@H](CO)c1c2c2ccc(OC)cc2n1C`?
DUX4 txn inh: 15

What do the screens show for `Cc1cccc(-c2ccc([C@@H]3[C@H]4CN(CCC(F)(F)F)CCCCN4[C@H]3CO)cc2)c1`?
DUX4 txn inh: -31*

How did CN1c2ccc(Br)cc2[C@@H]2[C@@H](CCN2S(=O)(=O)c2ccccc2F)[C@H]1CO do in these assays?
DUX4 txn inh: 3

What do the screens show for `COCCNC(=O)[C@@H]1[C@@H](CO)[C@@H]2Cn3c(ccc(-c4ccccc4)c3=O)[C@H]1N2C`?
DUX4 txn inh: 1

What do the screens show for `CN(C)C(=O)c1cccc(-c2ccc(C3[C@@H]4CN(C(=O)Cc5ccccc5)C[C@H]3N4)cc2)c1` (stereo partly drawn)?
DUX4 txn inh: 9

Results for C[C@@H]1CN([C@H](C)CO)C(=O)c2c(c3ccccc3n2C)-c2ccccc2CO[C@@H]1CN(C)S(=O)(=O)c1ccc(C(F)(F)F)cc1 ?
DUX4 txn inh: 0

How did Cc1cccc(-c2ccc([C@@H]3[C@H](CO)N4CCCCN(S(=O)(=O)c5ccccc5F)C[C@@H]34)cc2)c1 do in these assays?
DUX4 txn inh: -5

How did OC[C@@H]1[C@@H](c2ccc(-c3cccc(F)c3)cc2)[C@H]2CN(CCC(F)(F)F)CCCCN12 do in these assays?
DUX4 txn inh: -35*

How did O=C(Nc1cccc(F)c1)N1CCCCN2[C@H](C1)[C@@H](c1ccc(-c3ccncc3)cc1)[C@@H]2CO do in these assays?
DUX4 txn inh: 7

What do the screens show for `CN(C)C(=O)c1ccc(-c2ccc(C3[C@@H]4CN(Cc5nccs5)C[C@H]3N4)cc2)cc1` (stereo partly drawn)?
DUX4 txn inh: -1

What do the screens show for `O=C(C[C@H]1C[C@H]2c3cc(NC(=O)Cc4ccncc4)ccc3O[C@H]2[C@H](CO)O1)NCc1cc(F)ccc1F`?
DUX4 txn inh: -36*

How did Cn1cnc(S(=O)(=O)N2CCCCN3[C@H](CO)[C@H](c4ccc(-c5cccc(F)c5)cc4)[C@@H]3C2)c1 do in these assays?
DUX4 txn inh: 6
